SMILES strings stand for the structures. The whole screen tested about 290,000 compounds, of which about 150 (0.052%) were called active. What follows is part of a selection rich in actives, with near analogues and random picks from the rest. Results with a measured potency or affinity are listed apart. Values without a mark were called inactive.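 How the source made its calls: active means inhibition of at least 50% with at least 30 cells and total cytoplasm GFP at most 10,000,000; inconclusive means under 30 cells or total GFP of 10,000,000 plus; inactive means the rest.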

The target of the assay is G-protein coupled receptor 35 (Homo sapiens) (UniProt Q9HC97). Nature of the assay: GPR35 antagonists blocking zaprinast-driven arrestin recruitment, primary screen, imaging, U2OS, beta-arrestin-GFP, zaprinast agonist (AID 2058). As to conditions: U2OS GPR35 beta-arrestin-GFP translocation imaging, zaprinast antagonism; at 10 µM; active compounds read high.
Sequence of G-protein coupled receptor 35 (Homo sapiens) (Q9HC97 whole entry, looked up): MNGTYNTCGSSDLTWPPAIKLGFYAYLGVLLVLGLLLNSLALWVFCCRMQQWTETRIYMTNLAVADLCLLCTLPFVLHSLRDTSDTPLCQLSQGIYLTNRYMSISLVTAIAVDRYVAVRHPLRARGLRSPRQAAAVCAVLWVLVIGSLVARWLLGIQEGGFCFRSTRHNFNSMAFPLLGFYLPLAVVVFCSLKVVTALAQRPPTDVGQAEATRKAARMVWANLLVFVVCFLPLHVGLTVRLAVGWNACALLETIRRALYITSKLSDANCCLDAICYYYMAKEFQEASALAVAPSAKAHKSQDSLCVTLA
For the molecule `Cc1ccc(/C=C(\C#N)C(=O)NC(C)c2ccccc2)o1` (stereo not drawn), the inhibition (usually the relative decrease from the control value, in per cent) is -5.7%.
With `CCc1ccc(/C=C2/SC(=S)N(CCC(=O)Nc3ccc(C(=O)O)cc3)C2=O)cc1`, the inhibition is -13.9%.
The same measure for `Cc1ccc(C2(COC(=O)C(C)C)CO2)c(OC(=O)C(C)C)c1` (stereo not drawn): 10.9%.
The same measure for `Cc1ccc(/C=C2/SC(=S)N(CCC(=O)N3CCN(c4ccccc4)CC3)C2=O)cc1`: -11.1%.
As for `COCCN(CC(=O)NC1CCCCC1)C(=O)/C=C/C(=O)c1ccc(OC)cc1O`, the figure is 15.7%; as for `Cc1ccc(C)c2c1[nH]c1ccccc12`, 15.5%.
For `C/C=C(\C)C(=O)NCCN1C2=NC[C@@H](Cc3ccccc3)N2C[C@H]1Cc1ccc(O)cc1`, the inhibition is 1%.
The same measure for `CCN1C=CC2=C(C#N)C(N)C(C#N)(C#N)C(c3ccccc3C(F)(F)F)C2C1` (stereo not drawn): 12.6%; for `O=C(Nc1ccc(N2CCOCC2)cc1)c1ccc([N+](=O)[O-])cc1`: 14.4%; for `CC(C)c1ccc(NC(=O)CSc2nc3ccsc3c(=O)n2CCC(=O)O)cc1`: 6.9%.
Take `Cn1ccc(=Nc2ccc(NC(=O)c3ccc(N=c4ccn(C)c5ccc([N+](=O)[O-])cc45)cc3)cc2)cc1`: the inhibition is 53.5% (active).
The same measure for `CCOC(=O)N1CCN(C(=O)C2CCN(S(=O)(=O)c3ccc(OCC)cc3)CC2)CC1`: 10.5%.
As for `CSc1ccc(C2c3[nH]c4ccccc4c3CCN2C(=O)c2ccnn2C)cc1` (stereo not drawn), the figure is -11.7%; as for `CC(=O)Nc1sc(/C(C#N)=C\c2cccc(Cl)c2)nc1-c1ccc(C)cc1`, 18.1%; as for `Nc1c(S(=O)(=O)c2cccs2)c2nc3ccccc3nc2n1CC1CCCO1` (stereo not drawn), 4.2%.
The same measure for `O=C(O)c1ccc(CSc2nc3ccc(NC(=O)c4ccccc4C(=O)O)cc3s2)cc1`: -3.4%; for `CC(/C=C1\SC(=S)N(CCCC(=O)Nc2ccc(C(=O)O)cc2)C1=O)=C\c1ccccc1`: 114% (active).
As for `O=C1C=CC(=O)N1Cc1ccccc1`, the inhibition is 4.8%.
For the molecule `CC(C)c1ccc(C(=O)NC(=S)Nc2ccc3[nH]c(=O)[nH]c3c2)cc1`, the inhibition was -6.7%.
As for `Oc1ccccc1C1=NN(c2ccccc2)C(c2ccc(F)cc2)C1` (stereo not drawn), the figure is 1.5%.
The same measure for `CC(=O)Nc1cccc(NC(=O)Cc2ccc3ccccc3c2)c1`: 0.8%.
As for `FC(F)(F)c1ccccc1N/N=C/c1cccnc1`, the figure is -3.9%.
On to `COc1ccc(NC(=S)N(CCN2CCOCC2)Cc2cc3cc4c(cc3[nH]c2=O)OCCO4)cc1`, for which the inhibition was 98.1% (active).
Take `COc1ccc(/C=c2\s/c(=C/C(=O)c3ccc(C)cc3)[nH]c2=O)cc1OC`: the inhibition is 8.2%.
As for `COC(=O)c1cc(NC(=O)c2cccc(Cl)c2)c(=O)oc1/C=C/Nc1cc(C)cc(C)c1`, the figure is 93.3% (active); as for `CS(=O)(=O)N1N=C(c2ccc(Br)cc2)CC1c1ccc2c(c1)OCO2` (stereo not drawn), 20.6%.
The same measure for `O=S(=O)(Nc1ccc(N=Nc2ccccc2)cc1)c1ccccc1`: -12.2%.
The same measure for `O=S(=O)(Nc1nc2ccccc2nc1-[n+]1ccccc1)c1ccc(Cl)cc1`: -1.7%; for `FC(F)(F)c1cnc(-c2cnc3c(-c4ccc(Cl)cc4)cnn3c2)c(Cl)c1`: 2.1%; for `Cc1ccc(CNC(=O)CSc2nc3ccsc3c(=O)n2Cc2ccc(C(=O)O)cc2)cc1`: -4.6%.
For `O=C1/C(=C/c2ccc(O)c([N+](=O)[O-])c2)SC(=S)N1Cc1ccccc1`, the inhibition was 0.6%.
For the molecule `CCc1nnc(NS(=O)(=O)c2ccc(NC(=S)NC(=O)/C=C/c3ccccc3)cc2)s1`, the inhibition was -2.9%.
Turning to `Cc1ccc(NC(=O)C(C)Sc2nnc(-c3cccnc3)n2-c2ccccc2)cc1` (stereo not drawn), the inhibition is -0.8%.
As for `CC(=O)c1ccc(N2CCN(c3ncc(C(F)(F)F)cc3Cl)CC2)cc1`, the figure is -3.2%.
With `O=C(/C=C/c1ccncc1)c1cc(Cl)ccc1O`, the inhibition is 96.6% (active).
As for `COc1ccc2cc3cc(C(=O)N4CCN(c5ccccc5)CC4)oc3nc2c1`, the inhibition is 6%.
Regarding `COC(=O)c1cnn(-c2ccccc2)c1/C=N/NC(=S)Nc1ccccc1`, the inhibition is 35.2%.
Turning to `COc1ccc(-c2nc(-c3cccc(C)c3)nc(Cl)c2C#N)cc1`, the inhibition is 13.1%.
Consider `O=C(Nc1ccccc1F)C1CCCN(S(=O)(=O)c2ccc(-n3cnnn3)cc2)C1` (stereo not drawn), for which the inhibition is 7.9%.
As for `C=CCN1C=CC(=CC=C(C#N)C#N)C=C1`, the figure is 29.6%; as for `O=C(CCN1C(=O)/C(=C/c2ccc(Cl)cc2)SC1=S)Nc1cccc(C(=O)O)c1`, 1.5%; as for `Cc1ccc(Cn2ncc3c(N4CCN(Cc5ccc(Cl)cc5)CC4)ncnc32)cc1`, 11.6%.
Turning to `COc1ccc([C@@H]2[C@H]3CN(C(C)=O)CC=C3C(C#N)=C(N)C2(C#N)C#N)c2ccccc12`, the inhibition is -18.9%.
The same measure for `CC1Cc2ccccc2N1C(=O)c1cccnc1` (stereo not drawn): 20.2%; for `N#CC1=C(N)C(C#N)(C#N)[C@H](c2ccoc2)[C@H]2CN(Cc3ccccc3)CC=C12`: 9.6%.
As for `C[N+]1=C(/C=C/Nc2ccccc2Cl)C(C)(C)c2ccccc21`, the figure is 6.8%.
Consider `COC(=O)c1cnn(-c2ccc(Cl)cc2)c1/C=N/NC(N)=S`, for which the inhibition is 7%.
The same measure for `CC1(C)Cc2ccccc2/C(=C/C(=O)N2CCCCCC2)N1`: 7.4%; for `Cc1ccc(S(=O)(=O)N(C)c2ccc(C(=O)NCCc3ccccc3)cc2)cc1`: 3.9%; for `CCOC(=O)N1CCN(C(=O)COC(=O)c2ccc(O)cc2O)CC1`: -5.5%.
The same measure for `COc1ccc(/C=C/C(=O)NCC(=O)N/N=C/c2ccc(OC)cc2)cc1`: 9%; for `Cc1ccc(C2C3CN(C(C)C)CC=C3C(C#N)=C(N)C2(C#N)C#N)cc1` (stereo not drawn): 100% (active); for `O=C(Cn1cccc1C(=O)c1ccccc1)NCCCc1ccccc1`: 3.3%.
The same measure for `O=C(CCN1C(=O)/C(=C\c2ccccc2)SC1=S)Nc1ccc(C(=O)O)cc1`: 27.2%.
`O=c1cc(N=Nc2ccc(Cl)cc2)[nH]c(=O)[nH]1`: the inhibition is 52.2% (active).
The same measure for `O=C(Nc1nc2ccc(Cl)cc2s1)c1ccc(N2CCCCC2)c([N+](=O)[O-])c1`: 4.2%; for `O=C(CCCN1C(=O)/C(=C\c2cccs2)SC1=S)Nc1cccc(C(=O)O)c1`: 0.3%; for `O=C(CCCC(=O)N(c1ccc(F)cc1)C(C(=O)NC1CCCC1)c1ccc(O)cc1)Nc1ccccn1` (stereo not drawn): 6.8%.

Source of the values: PubChem BioAssay AID2058 (Sanford-Burnham Center for Chemical Genomics, 2009).
